Measurements published in PubChem BioAssay AID720690 (Broad Institute, 2013).
Results with a measured potency or affinity are listed apart. Calls of active or inactive are those of the source.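 Rule for the calls: active = every repeat run showing a signal drop whose fitted half-maximal concentration is at most twice the top tested concentration; inconclusive = repeat runs disagree, or flat partial drop, or poor fit; inactive = the rest.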

test: general mammalian cell viability loss – activator set, cherry-pick, cytotoxicity control for miR-122 modulator project, dose response (AID 720690); details: HEK293T viability, CellTiter-Glo luminescence, 48 h; series mostly up to 26 µM; activity change, negative = cytotoxicity: at the top concentration;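 note: 0% = neutral control wells and -100% = MG132 cytotoxic control wells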

| SMILES | activity change, negative = cytotoxicity |
| --- | --- |
| CN1C(=O)c2cc(NC(=O)c3cccc(F)c3)ccc2OC[C@@H]2O[C@@H](CC(=O)O)CC[C@@H]21 | -6.33% [at 23.5 µM] (inactive) |
| COCC(=O)N1[C@H](CO)[C@@H](c2ccccc2)[C@H]1CN(C)C(=O)c1ccncc1 | -11.8% (inactive) |
| CCOc1ccc(NC(=S)N(CCCN2CCCC2)Cc2cccn2Cc2ccc(Cl)cc2)cc1 | -12.4% (inactive) |
| CNC(=O)C[C@H]1CC[C@@H]2[C@H](COc3ccc(NC(=O)Nc4cccc(F)c4)cc3C(=O)N2C)O1 | -6.54% (inactive) |
| C[C@@H]1CN([C@@H](C)CO)C(=O)c2cc(NC(=O)NC3CCCCC3)ccc2O[C@@H]1CN(C)C(=O)Nc1ccc2c(c1)OCO2 | -8.64% (inactive) |
| C/C=C/c1ccc([C@@H]2[C@@H](CNC(=O)c3ccncc3)N(C(=O)CC)[C@H]2CO)cc1 | -12.1% (inactive) |
| CCCNC(=O)Nc1ccc2c(c1)C(=O)N(C)[C@H]1CC[C@H](CC(=O)NC3CCC3)O[C@H]1CO2 | -0.002% (inactive) |
| N#Cc1ccc(C(=O)Nc2ccc(N3CCN(C(=O)c4ccco4)CC3)cc2)c(F)c1 | 8.37% (inactive) |
| CCN(CC)CCNc1nc(-c2ccccc2)nnc1C(F)(F)F | -4.86% (inactive) |
| C/C=C/c1ccc([C@H]2[C@H](CO)N(C(C)=O)[C@H]2CN(C)C(=O)c2ccccn2)cc1 | 5.37% (inactive) |
| Cc1cccc(C)c1NC(=O)CSCC(=O)c1ccc(O)c(O)c1 | 7.16% (inactive) |
| CN1C(=O)c2cc(NC(=O)C3CC3)ccc2OC[C@@H]2O[C@H](CC(=O)NC3CCC3)CC[C@H]21 | -3.55% [at 23.5 µM] (inactive) |
| COc1ccc(S(=O)(=O)Nc2cc(C)cc(C)n2)c2ccccc12 | 16.4% (inactive) |
| CCC(=O)Nc1ccc2c(c1)C(=O)N(C)[C@@H]1CC[C@H](CC(=O)NCCN3CCCCC3)O[C@H]1CO2 | -0.622% (inactive) |
| C[C@H](CO)N1C[C@H](C)[C@H](CN(C)S(=O)(=O)c2ccc(F)cc2)Oc2ccc(NS(C)(=O)=O)cc2C1=O | -2.03% (inactive) |
| COc1cccc(CNC(=O)C[C@@H]2CC[C@H]3[C@H](COc4ccc(NC(C)=O)cc4C(=O)N3C)O2)c1 | -3.81% (inactive) |
| COc1ccc(C(O)(CC(C)C)C(CN2CCOCC2)c2ccccc2)cc1 (configuration not stated) | -7.43% (inactive) |
| CN1C(=O)c2cc(NC(=O)c3cccs3)ccc2OC[C@@H]2O[C@@H](CC(=O)O)CC[C@@H]21 | -5.79% (inactive) |
| COc1ccc(C(=O)C2CCCN(Cc3cccn3-c3ccccn3)C2)c(OC)c1 (configuration not stated) | -32.3% (inactive) |
| Cc1cccc(NC(=O)Nc2ccc3c(c2)C(=O)N(C)[C@@H]2CC[C@H](CC(=O)NCc4ccccc4Cl)O[C@H]2CO3)c1 | -6.91% (inactive) |
| O=C(C1CCOCC1)N1C[C@H]2[C@@H](c3ccccc31)[C@@H](CO)N2Cc1ccccc1 | -2.48% (inactive) |
| CN1C(=O)c2cc(NC(=O)c3cccs3)ccc2OC[C@H]2O[C@H](CC(=O)NCC(F)(F)F)CC[C@H]21 | -1.19% (inactive) |
| COc1ccc(S(=O)(=O)N(C)C[C@@H]2Oc3ncc(/C=C/c4ccccc4)cc3C(=O)N([C@@H](C)CO)C[C@@H]2C)cc1 | -17.3% (inactive) |
| CC(=O)N1[C@H](CO)[C@@H](c2ccccc2)[C@H]1CN(CC(C)C)C(=O)c1ccccn1 | 7.05% [at 23.5 µM] (inactive) |
| CC(=O)Nc1ccc2c(c1)C(=O)N(C)[C@H]1CC[C@H](CC(=O)Nc3ccccc3Cl)O[C@@H]1CO2 | 0.573% (inactive) |
| COc1ccc(-c2c(C)nn3c(N)c(-c4ccccc4)cnc23)cc1OC | 21.1% (inactive) |
| CCC(=O)N1[C@H](CO)[C@H](c2ccccc2)[C@@H]1CN(CC)C(=O)c1ccccc1 | -4.96% [at 23.5 µM] (inactive) |
